KLF5 inhibitor: suppresses KLF5 promoter-driven expression; DLD-1 KLF5 promoter-luciferase reporter, luminescence; 290,000 tested, 0.23% active; inhibition, % at 5 µM;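 active = inhibition above a per-plate limit of that plate's mean compound inhibition plus 3 SD, cut at about 60% in these data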;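 note: higher means less KLF5 promoter-driven luciferase light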
Jurkat NFkB inh: lowers PMA/ionomycin-induced NF-kB signal in Jurkat cells | PMA/ionomycin-induced NF-kB luciferase reporter, luminescence | inhibition, % at 4 µM | 330,000 tested, 0.53% active | AID 435003; in the data active = inhibition above about 50%
Gli-Sufu block: blocks Gli-Sufu signaling in a luciferase reporter | inhibition, % at 5 µM | AID 588413 | Sufu-KO-LIGHT fibroblasts, Gli luciferase reporter luminescence | 340,000 tested, 0.74% active;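 active = inhibition above about 55%, limit read from the data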
aSyn 5UTR inh: 5' untranslated region of α-synuclein, MLPCN primary screen | AID 1813 | 300,000 tested, 0.82% active | inhibition, % (tested at 7.5 µM) | alpha-synuclein 5'UTR reporter, inhibitor activity; in the data active = inhibition above about 60%;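 note: H4 neuroglioblastoma cells stably carrying SNCA 5'UTR luciferase fusion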
697 NFkB inh: inhibitors of the PMA/ionomycin-induced NF-kB reporter in 697 B cells; AID 435022; inhibition, % at 4 µM; 330,000 tested, 0.33% active; 697 B-cell NF-kB luciferase reporter, 16 h; in the data active = inhibition above about 35%
Mdm2-MdmX inh: disrupts the human Mdm2-MdmX interaction; O15151+Q00987; SaOS-2 split-luciferase Mdm2/MdmX complementation, luminescence; inhibition, % at 8 µM; 330,000 tested, 3% active; AID 485346;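 active = inhibition of at least 50% at 8 µM in the primary screen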
Target sequence (O15151 whole entry, looked up): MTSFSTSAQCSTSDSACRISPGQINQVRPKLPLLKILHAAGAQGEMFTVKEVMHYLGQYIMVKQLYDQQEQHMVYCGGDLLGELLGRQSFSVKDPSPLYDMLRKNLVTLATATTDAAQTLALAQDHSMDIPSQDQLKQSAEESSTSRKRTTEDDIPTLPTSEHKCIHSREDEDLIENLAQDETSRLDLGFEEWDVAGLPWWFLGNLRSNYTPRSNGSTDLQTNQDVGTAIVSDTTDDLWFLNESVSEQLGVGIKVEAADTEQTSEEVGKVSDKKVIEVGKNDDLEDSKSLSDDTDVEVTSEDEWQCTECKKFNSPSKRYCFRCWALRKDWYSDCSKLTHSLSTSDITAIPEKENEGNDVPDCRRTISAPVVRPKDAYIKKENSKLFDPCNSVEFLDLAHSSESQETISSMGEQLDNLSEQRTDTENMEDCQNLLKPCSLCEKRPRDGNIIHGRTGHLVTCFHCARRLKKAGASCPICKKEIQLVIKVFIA
Target sequence (Q00987 whole entry, looked up): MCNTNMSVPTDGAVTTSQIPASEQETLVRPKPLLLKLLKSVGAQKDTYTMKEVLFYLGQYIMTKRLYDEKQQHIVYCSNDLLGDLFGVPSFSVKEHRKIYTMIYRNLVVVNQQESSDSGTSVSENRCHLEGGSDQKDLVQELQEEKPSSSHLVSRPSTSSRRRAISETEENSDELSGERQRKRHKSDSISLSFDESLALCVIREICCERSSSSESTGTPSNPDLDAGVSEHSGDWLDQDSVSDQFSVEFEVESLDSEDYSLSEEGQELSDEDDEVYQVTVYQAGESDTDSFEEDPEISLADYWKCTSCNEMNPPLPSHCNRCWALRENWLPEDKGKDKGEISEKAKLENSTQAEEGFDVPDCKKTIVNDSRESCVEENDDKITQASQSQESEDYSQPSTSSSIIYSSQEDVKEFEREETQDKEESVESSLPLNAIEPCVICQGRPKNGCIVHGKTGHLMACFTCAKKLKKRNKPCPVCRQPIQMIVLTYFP
Gli antag conf: confirmation of Gli-SUFU pathway antagonists; shares compounds with Gli-Sufu block; Sufu-KO-LIGHT cells, Gli luciferase reporter, luminescence; inhibition, % at 5 µM; 2,500 tested, 40% active; AID 602428;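 active = mean inhibition at 5 µM reaching about 45%, limit read from the data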
Gli cytotox: cytotoxic in Gli-SUFU antagonist counter-screen; shares compounds with Gli-Sufu block; Sufu-KO-LIGHT cells cytotoxicity, ATP luminescence; cytotoxicity, % at 5 µM; 2,500 tested, 32% active;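 active = mean cytotoxicity at 5 µM above about 25%, limit read from the data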;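 note: cells exposed to compound overnight for roughly 16 to 18 hours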
Wnt3a counter: inhibits Wnt3a reporter, counter-screen for Gli-SUFU antagonists; 2,500 tested, 20% active; shares compounds with Gli-Sufu block; Wnt-LIGHT cells, Wnt3a-driven luciferase reporter, luminescence; AID 651995; inhibition, % at 6.25 µM;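 active = mean inhibition above about 25%, limit read from the data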
Hits are given with their value; n = inactive; x = no result shown. An excerpt weighted towards active compounds, which were near 4.1% of everything screened.

SMILES | KLF5 inhibitor | Jurkat NFkB inh | Gli-Sufu block | aSyn 5UTR inh | 697 NFkB inh | Mdm2-MdmX inh | Gli antag conf | Gli cytotox | Wnt3a counter
COCCCn1c(SCC(=O)N2CCOCC2)nc2cc(Cl)ccc2c1=O | x | n | n | x | n | n | x | x | x
CCN(CC)c1ccc(Nc2nc(N3CCOCC3)c3ccccc3n2)cc1 | n | n | 66.5 | n | n | n | 61.8 | 31.3 | n
COc1ccccc1C(=O)NCCC(=O)NCC(c1ccccc1)N(C)C (centres undefined) | n | n | n | n | n | n | x | x | x
Cc1ccc(-c2nc3sc4c(N)ncnc4c3c3c2CCCC3)cc1 | n | n | n | n | n | n | n | n | 25
CC1(C)CC(=O)C2=C(C1)OC(N)=C(C#N)C21C(=O)N(CN2CCOCC2)c2ccccc21 (centres undefined) | n | n | n | n | n | n | x | x | x
COC(=O)c1ccccc1-c1ccc(/C=N/NC(=O)c2cc3ccccc3o2)o1 | n | n | n | n | n | n | x | x | x
c1ccc(Oc2cc(-c3ccccc3)ncn2)cc1 | n | n | n | n | n | n | x | x | x
c1csc(CCNc2ncnc3sc4c(c23)CCC4)c1 | x | n | 55.6 | n | n | n | 59.6 | 29.6 | n
CC(C)CCn1c(COc2ccccc2)nn(CCC#N)c1=S | n | n | n | n | n | n | x | x | x
Cc1ccc2occ(C(c3nnnn3C3CCCC3)N3CCN(C(=O)c4ccco4)CC3)c(=O)c2c1 (centres undefined) | n | n | n | n | n | n | x | x | x
C/C(=N/NC(=O)c1cccc(N2CCCC2=O)c1)c1ccncc1 | n | n | n | n | n | n | x | x | x
Cc1ccc(CNC(=O)c2nnn(CC(=O)Nc3cc(C)cc(C)c3)c2N)cc1 | n | n | n | n | n | n | x | x | x
O=C(/C=C/Sc1ccccc1)c1ccc(Cl)cc1 | n | n | n | n | n | n | x | x | x
CC(C)COC(=O)c1cccc2c1-c1ccccc1/C2=N\O | n | n | n | n | n | n | x | x | x
CCOC(=O)CN(C(=O)CSc1nnc(-c2cccc(OC)c2)o1)c1ccc(F)cc1 | n | n | 99 | n | n | n | n | n | n
CCC(C)(C)c1ccc(Oc2cccc(C(=O)O)c2)cc1 | n | n | n | n | n | n | x | x | x
COc1ccc(-c2nnn(Cc3ccccc3)n2)cc1OC | n | n | n | n | n | n | x | x | x
COc1ccc(N2CC(C(=O)Nc3c4c(nn3-c3ccccc3)CS(=O)(=O)C4)CC2=O)cc1 (centres undefined) | n | n | n | n | n | n | x | x | x
CCCC(=O)Nc1c2c(nn1-c1ccc(OC)cc1)CS(=O)C2 (centres undefined) | n | n | n | n | n | n | n | n | n
CCN(CC)S(=O)(=O)c1cc(NC(=O)c2ccc(-n3cncn3)c([N+](=O)[O-])c2)ccc1C | n | n | n | n | n | n | x | x | x
O=C(CN1C(=O)CCC1=O)Nc1nc(-c2nc3ccccc3s2)cs1 | n | n | n | n | n | n | x | x | x
COc1cc(NC(=O)C2CCN(S(=O)(=O)c3ccc(N4CCCC4=O)cc3)CC2)cc(OC)c1 | n | n | n | n | n | n | x | x | x
COc1ccc(-n2ncc3c2CC(C)(C)CC3NC(=O)CN2CCOC2=O)cc1 (centres undefined) | n | n | 60.5 | n | n | n | n | n | n
CCCN(CCC)CCNC(=O)c1cc2c(=O)n(C)c3ccccc3c2n1C | n | n | 63 | n | n | n | n | n | n
COc1ccc(C2(O)CN(c3ccc(C)cc3)C3=[N+]2CCCC3)cc1 (centres undefined) | n | n | n | n | n | n | 55 | 33 | n
SMILES | KLF5 inhibitor | Jurkat NFkB inh | Gli-Sufu block | aSyn 5UTR inh | 697 NFkB inh | Mdm2-MdmX inh | Gli antag conf | Gli cytotox | Wnt3a counter
O=C(NC(O)C(=O)c1ccc(F)cc1)c1ccc(F)cc1 (centres undefined) | n | n | n | n | n | n | x | x | x
CCOC(=O)c1ccc(NC(=O)c2ccc[n+]([O-])c2)cc1 | n | n | 57.8 | n | n | n | n | n | n
COc1ccc(OC)c(S(=O)(=O)N2CCC(C(=O)NCc3ccccn3)CC2)c1 | n | n | n | n | n | n | x | x | x
NNC(=O)c1cc2ccccc2cc1O | n | n | 61 | n | n | n | 72 | n | 83
CCOC(=O)c1c(NC(=O)COC(=O)C2CC2C)sc(C)c1C (centres undefined) | n | n | n | n | n | n | x | x | x
O=C(O)Cn1c(-c2ccccc2)nc2ccccc21 | n | n | 96 | n | n | n | n | n | n
O=C(/C=C\Nc1ccc(Br)cc1)c1cccnc1 | n | n | n | n | n | n | x | x | x
Cc1oncc1C(=O)N1CCCC(CO)(Cc2ccc(F)cc2F)C1 (centres undefined) | n | n | n | n | n | n | x | x | x
Cc1sc2nc(-c3ccncc3)[nH]c(=O)c2c1-c1ccccc1 | n | n | x | n | n | n | x | x | x
CCOC(CN=c1nc(N(C)C)ss1)OCC | x | x | 84.3 | x | x | x | 61.6 | 30.4 | n
COc1ccc2nc(NC(=O)c3cnccn3)sc2c1 | n | n | n | n | n | n | x | x | x
CSc1nc(-c2ccccc2)c(C#N)c(=O)n1C | n | n | n | n | n | n | x | x | x
S=C1SCN(Cc2ccccc2)CN1Cc1ccccc1 | n | n | n | n | n | n | x | x | x
CC(=O)Nc1ccc(NC(=S)NC(=O)c2cc3ccccc3o2)cc1 | n | n | n | n | n | n | x | x | x
CCCCn1c(Cn2nc(C(=O)O)c3ccccc3c2=O)nc2cc(S(N)(=O)=O)ccc21 | n | n | n | n | n | n | x | x | x
COc1ccc(N2CCN(C(=O)c3cc4c(s3)-c3ccccc3S(=O)(=O)C4)CC2)cc1 | n | n | n | n | n | n | x | x | x
O=C(Nc1c(C(=O)C2CC2)oc2ccccc12)c1ccc(Cl)cc1 | n | n | 86.3 | n | n | n | n | n | n
OC(CN1C2=NCCCN2c2ccccc21)c1ccc2c(c1)OCO2 (centres undefined) | n | n | n | n | n | n | x | x | x
CC(=O)Nc1cc(-c2nn(C)c(=O)c3ccccc23)ccc1N1CCCCC1 | n | n | n | n | n | n | x | x | x
Cn1c(=O)c2c(nc(NCc3ccc4c(c3)OCO4)n2Cc2ccc(F)cc2)n(C)c1=O | n | n | n | n | n | n | n | 27 | n
CC1(C)CC[C@]2(C(=O)O[C@@H]3O[C@H](CO)[C@@H](O)[C@H](O)[C@H]3O)CC[C@]3(C)C(=CCC4[C@@]5(C)CC[C@H](O[C@@H]6O[C@H](C(=O)O)[C@@H](O[C@H]7OC[C@@H](O)[C@@H](O)[C@@H]7O)[C@H](O)[C@H]6O)C(C)(C)C5CC[C@]43C)[C@@H]2C1 (some centres undefined) | x | n | n | x | n | n | x | x | x
CN(C(=O)CCNC(=O)N1CC(=O)Nc2ccccc21)C1CCCCC1 | n | n | 57 | n | n | n | n | n | n
CN1CCN(C(=O)c2ccc3c(c2)N(Cc2ccc(F)cc2)C(=O)c2ccccc2S3=O)CC1 (centres undefined) | n | n | n | n | n | n | x | x | x
Cc1ccccc1-n1nc(C(=O)c2cccs2)cc(-c2nc3ccccc3[nH]2)c1=N | n | n | 59 | n | n | n | n | n | n

Source: PubChem (several laboratories)
